From PubChem BioAssay
Hits are enriched below; roughly 2.3% of the tested compounds scored in any of these assays.
Nrf2 activator: qHTS of Nrf2 Activators | AID 624171, 2012 | Potency, µM (series often up to 46.1 µM), actives largely listed as activators | 410,000 compounds, 0.31% hits | AREc32 ARE-luciferase reporter (MCF7-derived line), luminescence, 24 h; further: nearly all actives have a fitted effect of over 65% in size
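Quantitative high-throughput format: AREc32 reporter cells, 1000 per well, received compound by pin transfer and were incubated 24 hr at 37 deg C, 5% CO2, before Steady-Glo luminescence detection.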
Nrf2 inh: Nrf2 qHTS screen for inhibitors | A549 ARE-Fluc reporter, luciferase luminescence, 18-24 h | Potency, µM (doses to about 46 µM), most hits filed as inhibitors | 360,000 compounds, 2.1% hits | AID 504444, 2011; further: nearly all actives have a fitted effect of over 60% in size
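A549 ARE_Fluc cells (5000/well, 5% FBS OPTI-MEM) pre-incubated 2 h, then treated with compounds 18-24 h at 37C/5% CO2 in concentration-response. CellTiter-Fluor viability read first; BugLite luciferase luminescence after 15 min at room temperature gives Nrf2 activity.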
Apoferritin bind: qHTS Assay for Identification of Novel General Anesthetics | 350,000 compounds, 0.074% hits | AID 485281, 2010 | Potency, µM (doses to about 77.5 µM), usual class: inhibitors | Ferritin light chain (Equus caballus), P02791 | apoferritin/1-aminoanthracene competitive binding, fluorescence; further: nearly all actives have a fitted effect of over 20% in size
Target sequence (P02791 2-175 limits assumed): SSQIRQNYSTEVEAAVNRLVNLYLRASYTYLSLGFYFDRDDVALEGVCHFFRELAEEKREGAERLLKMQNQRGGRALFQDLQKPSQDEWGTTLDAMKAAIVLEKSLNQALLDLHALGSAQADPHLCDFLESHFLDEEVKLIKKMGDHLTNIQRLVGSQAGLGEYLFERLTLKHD
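Probe: 1-aminoanthracene (50% saturated, PBS). Protein: horse-spleen apoferritin, 10 uM. Incubation: 10 min, room temperature. Detection: 380 nm excitation, 535 nm emission. Analysis: normalized response, four-parameter Hill.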
Giardia kill: Small Molecules that selectively kill Giardia lamblia: qHTS | activity change, % at 7.66 µM, hits read low | Giardia lamblia trophozoite viability | AID 540267, 2011 | 340,000 compounds, 0.15% hits; in the data active means activity change below about -80%; inconclusive means between about -30% and that limit;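 further: parasites exposed to compound for two days anaerobically before the ATP read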
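Giardia lamblia trophozoites (100 cells/well) were incubated with compounds for 48 h at 37 deg C under anaerobic conditions. Viability was read as ATP content by one-step luminescence after 15-30 min at room temperature.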
mIDH1 inhibitor: qHTS for Inhibitors of mutant isocitrate dehydrogenase 1 (IDH1): qHTS; Isocitrate dehydrogenase [NADP] cytoplasmic (Homo sapiens), O75874; IDH1-R132H enzyme, NADPH consumption, diaphorase/resazurin fluorescence; Potency, µM (top dose mostly 76.6 µM), actives largely listed as inhibitors; 390,000 compounds, 0.093% hits; AID 602179, 2012; further: nearly all actives have a fitted effect of over 65% in size
Target sequence (O75874 whole entry R132H, stated change not applied): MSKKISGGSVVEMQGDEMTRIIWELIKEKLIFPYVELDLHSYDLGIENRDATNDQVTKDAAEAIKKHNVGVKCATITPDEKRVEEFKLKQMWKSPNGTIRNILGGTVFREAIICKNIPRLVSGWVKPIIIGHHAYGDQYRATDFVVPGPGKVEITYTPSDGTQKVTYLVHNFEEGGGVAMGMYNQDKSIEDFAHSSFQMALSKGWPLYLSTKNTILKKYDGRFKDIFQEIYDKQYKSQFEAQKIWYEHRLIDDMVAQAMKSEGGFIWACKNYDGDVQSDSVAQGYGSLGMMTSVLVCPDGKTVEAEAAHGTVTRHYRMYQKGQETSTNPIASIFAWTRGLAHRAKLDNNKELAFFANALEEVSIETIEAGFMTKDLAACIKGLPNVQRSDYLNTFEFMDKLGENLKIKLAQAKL
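IDH1-R132H (0.5 ug/mL) preincubated 30 min with compound, then NADPH (0.016 mM) and alpha-KG (2 mM) added; 80 min at RT, pH 7.5. Remaining NADPH coupled via diaphorase/resazurin to fluorescence (540/590 nm); concentration-response curves normalized to no-enzyme control.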
A549 tox-1: Nrf2 qHTS screen for inhibitors: counterscreen for cytotoxicity; AID 504648, 2011; 390,000 compounds, 0.16% hits; A549 ARE-Fluc cells, CellTiter-Fluor viability, 18-24 h; Potency, µM (highest dose often 46 µM), usual class: inhibitors
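A549 ARE-Fluc cells in 5% FBS OPTI-MEM, 5000 cells/well, rested 2 h then exposed to compounds in concentration-response for 18-24 h at 37 °C. Viability by CellTiter-Fluor fluorescence (Ex 405/Em 525) after 30 min; luciferase luminescence (BugLite, 15 min, RT) read afterwards.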
FLuc counter 3: Nrf2 qHTS screen for inhibitors: Purified Fluc Biochemical Counterscreen for Hit Validation; AID 720522, 2013; 1,400 compounds, 4% hits; shares compounds with Nrf2 inh; purified firefly luciferase, luminescence inhibition; Potency, µM (highest dose often 57.5 µM), hits mostly inhibitors; further: nearly all actives have a fitted effect of over 65% in size
A549 tox-2: Nrf2 qHTS screen for inhibitors: A549 ARE-Fluc Cytotoxicity Counterscreen for Hit Validation; shares compounds with Nrf2 inh; Potency, µM (series often up to 46.1 µM), hits mostly inhibitors; A549 ARE-Fluc cells, cytotoxicity counterscreen; 1,400 compounds, 2% hits;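 further: cells exposed to compounds for 18 to 24 hours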
ARE-Fluc inh: Nrf2 qHTS screen for inhibitors: Nrf2 A549 ARE-Fluc Confirmation Assay for Hit Validation; shares compounds with Nrf2 inh; A549 ARE-firefly luciferase reporter, luminescence; Potency, µM (series often up to 46.1 µM), actives largely listed as inhibitors; 1,400 compounds, 74% hits; further: nearly all actives have a fitted effect of over 65% in size
A number is an active result; 0 = inactive; ? = inconclusive; - = not tested or not shown; [ ] = dose if it differs, or a comment. Unless noted, the call rests on the fitted dose curve; in most records, active means well fitted curve in the direction sought with a large enough effect; inconclusive means small, poorly fitted or top-dose-only effect, or another doubt; inactive means no such curve, though single readings can be large; an effect the other way counts as inactive or inconclusive.

SMILES	Nrf2 activator	Nrf2 inh	Apoferritin bind	Giardia kill	mIDH1 inhibitor	A549 tox-1	FLuc counter 3	A549 tox-2	ARE-Fluc inh
CO[C@H]1COC(=O)[C@@H](C)COC(=O)[C@@H](OCc2ccccc2)/C=C\[C@@H]1C	-	-	0[15.3 µM]	-	-	-	-	-	-
O=C(N/N=C(\c1ccccc1)c1cccnc1)c1cccc(F)c1	?	7.3µM	0	0	0	?	0	?	1.8µM
CSc1nn(CC(=O)Nc2ccccc2F)c(N)c1S(=O)(=O)c1ccccc1	0	?	0	-	0	0	-	-	-
O=C(NCc1ccc(Cl)nc1)c1ccc2nc([C@@H]3O[C@H](CO)[C@H](O)[C@H](O)[C@H]3O)[nH]c2c1	0	-	-	-	-	-	-	-	-
CCCCCCCCNc1ncnc2ccccc12	0	5.8µM	0	0	0	?	0	0	7.3µM
Cc1ccc(-c2c3c(nc4sc(C(N)=O)c(N)c24)CCCC3)o1	0	0	0	0	0	?	-	-	-
COc1cc(CNCCCO)ccc1OCC(=O)NC(C)(C)C	0	0	0	0	0	0	-	-	-
COc1cccc2c1C(=O)c1c(O)c3c(c(O)c1C2=O)CC(O)(C(C)=O)CC3OC1CC(N(C)C)C(O)C(C)O1 (stereo unspecified)	0	2.3µM	-	0	0	?	0	?	1µM
CCN1/C(=C\c2ccc3cc(C)ccc3[n+]2CC)Sc2cc(C)c(C)cc21	0	8.2µM	0	0	0	?	0	?	1.8µM
Cc1cccc(Cl)c1NC(=O)N1CCCN(c2nc3ccc(Cl)cc3s2)CC1	0	9.2µM	0	0	0	?	0	0	9.2µM
COc1ccc(Cn2c(NCC(C)C)nc3c2c(=O)n(C)c(=O)n3C)cc1	0	?	0	-	0	0	-	-	-
O=C(Cc1n[nH]c(=O)c2ccccc12)Nc1cccc(S(=O)(=O)N2CCCCCC2)c1	0	9.2µM	-	0	0	0	0	0	9.2µM
COc1ccc(/C=N/NC(=O)c2ccn[nH]2)cc1Cn1nc(C)c([N+](=O)[O-])c1C	0	?	0	0	0	0	-	-	-
CCN(CC)c1ccc(NC(=O)c2sc3nc(-c4ccccc4)cn3c2C)cc1	0	-	0	-	0	0	-	-	-
O=c1[nH]c(=O)n(C2OC(CO)C(O)C2O)cc1F (stereo unspecified)	0	?	-	0	0	?	0	?	0.15µM
Cc1cccc(COC[C@H](Cc2ccccc2)N2CCN(C(=O)c3cccc(Cl)c3)CCC2=O)c1	0	-	0	-	-	-	-	-	-
COc1cc2c(NC3CCN(C(C)C)CC3)nc(N3CCCN(C)CC3)nc2cc1OCCOCCN(C)C	-	-	-	-	-	-	0	0	6.5µM
COc1ccc(Cl)cc1Nc1nc(-c2sc(NC(=O)C(C)(C)C)nc2C)cs1	0	4.1µM	0	0	0	0	0	0	1.8µM
CC(C)NC(=O)C1(C)CCN1C(=O)c1cccn1C (stereo unspecified)	0	-	-	-	-	-	-	-	-
O=C(CC(Nc1ccccc1Cl)C(=O)O)c1ccccc1 (stereo unspecified)	?	?	0	0	0	0	-	-	-
O=C(COc1ccc2c(-c3ccccc3)cc(=O)oc2c1)NCc1ccccn1	0	0	0	0	0	0	-	-	-
O=C(Nc1nnc(-c2ccccc2Cl)o1)c1ccc(S(=O)(=O)N2CCCCCC2)cc1	0	?	0	0	0	0	0	?	21µM
O=C(c1ccc(Oc2ccc([N+](=O)[O-])cc2Cl)cc1)N1CCCC1	0	?	?	0	0	0	-	-	-
O=[N+]([O-])c1ccc2ncnc(N3CCN(Cc4ccc5c(c4)OCO5)CC3)c2c1	0	8.2µM	0	0	0	0	0	0	16.4µM
CN(Cc1ccccc1)c1ncnc2[nH]ncc12	0	0	-	0	0	0	-	-	-
SMILES	Nrf2 activator	Nrf2 inh	Apoferritin bind	Giardia kill	mIDH1 inhibitor	A549 tox-1	FLuc counter 3	A549 tox-2	ARE-Fluc inh
CC1CCCN(S(=O)(=O)c2cc(C(=O)NCCc3ccc(S(N)(=O)=O)cc3)ccc2Cl)C1 (stereo unspecified)	0	4.1µM	-	0	0	?	0	0	12µM
CC1CCCC(C)N1CCCNC(=O)c1nn(C)c2c1CSc1ccccc1-2 (stereo unspecified)	0	?	0	0	0	0	-	-	-
COc1ccc(C)cc1NC(=O)CSc1ccc(-c2sc(C)nc2C)nn1	0	9.2µM	0	0	0	0	?	0	?
Oc1ccc(N=Nc2ccc3c(c2)OCCO3)c2ncccc12	0	18µM	0	0	0	?	-	-	-
CCOc1ccc(CNC(=O)c2cc3ccccn3n2)cc1	0	?	0	-	0	0	-	-	-
COc1ccc(OC(C)c2nc3ccccc3[nH]2)cc1 (stereo unspecified)	0	9.2µM	0	-	0	0	0	0	0
COc1ccc(CC(=O)Nc2cccc(S(=O)(=O)N3CCOCC3)c2)cc1OC	0	0	-	0	0	0	-	-	-
